# Compound activity deposited in PubChem by Broad Institute.
# Rows were chosen to be rich in hits. Some 4.8% of all compounds tested hit in one or more screens of this group.
# ALR inh – human ALR oxidase inhibition via reduced H2O2 | purified ALR, DTT oxidation, H2O2 HRP-luminol luminescence | AID 485317 | inhibition, % (test concentration not listed) | 290,000 compounds, 3.8% hits;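 active = mean replicate inhibition above about 79%, with every replicate also reaching it, limit read from the data; inconclusive = only one of the two criteria met; inactive = mean below limit and not every replicate reaching it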
# Target sequence (P55789 whole entry, looked up): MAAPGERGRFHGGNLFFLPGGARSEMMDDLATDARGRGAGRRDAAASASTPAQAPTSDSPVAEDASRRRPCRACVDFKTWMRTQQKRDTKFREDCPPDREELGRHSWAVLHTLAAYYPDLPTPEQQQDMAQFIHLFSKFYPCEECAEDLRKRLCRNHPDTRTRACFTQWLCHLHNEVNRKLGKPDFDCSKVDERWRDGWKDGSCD
# AI-2 QS modul – Vibrio harveyi AI-2 quorum sensing modulation | Vibrio harveyi JMH597 AI-2 luminescence/OD600 ratio, 9 h; hits give low values; strain lacks LuxN and CqsS sensors; 0 = neutral-control median | 300,000 compounds, 0.4% hits | activity change, % at 7.5 µM; in the data active = activity change below about -75%, passing the limit was not always enough; inconclusive = no clear call, values can overlap the other calls;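 note: luminescence divided by OD600 gain over 9 h not by final OD600 alone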
# SUMO Mot1 rescue – SUMOylation pathway inhibition by Mot1-301 growth rescue; growth rescue, % at 18.8 µM; 320,000 compounds, 1% hits; S. cerevisiae Mot1-301 growth rescue, ATP luminescence, 38.5C; percent above DMSO median, 100 means doubled; AID 2716;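 active = every valid replicate shows activation above 250% relative to neutral control wells; inactive = the rest, any valid replicate at or below 250%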
# HIF act – HIF pathway transcriptional activation; U2OS HRE-luciferase reporter, luminescence; normalized: DMSO 0%, desferrioxamine 100%; activation, % at 7.5 µM (by protocol); 300,000 compounds, 0.32% hits;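 active = mean activation of at least 10% of the iron chelator positive control signal, with at least half of replicates also reaching 10%; inconclusive = mean and replicate majority disagree about reaching 10%; inactive = mean and most replicates under 10%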
# Hits are given with their value; - = inactive; ? = inconclusive; . = not tested or not shown.
SMILES,ALR inh,AI-2 QS modul,SUMO Mot1 rescue,HIF act
CC(C)CCC1(C)NC(=O)N(CC(=O)c2ccc[nH]2)C1=O (stereo unspecified),-,-,-,-
O=[N+]([O-])c1c(Nc2cccc(O)c2)cc(Cl)c2nonc12,.,-219,-,-
Cc1ccc(CSc2ccc(-c3ccco3)nn2)cc1,-,-86.5,-,-
COc1ccc(/C=C/C(=O)c2ccc(O)cc2)cc1CN1CCOCC1,-,-,-,-
Cn1c(CSCc2ccc(Cl)c(Cl)c2)n[nH]c1=S,90,-,-,-
N#Cc1ccccc1CSc1nnc(Cc2ccccc2)o1,-,-,348,-
CCC(C)C1Nc2ccc(C(=O)NCCc3ccc(OC)c(OC)c3)cc2NC1=O (stereo unspecified),-,-,-,-
O=C1CSC(c2ccc(F)cc2)N1c1ccccc1F (stereo unspecified),-,-,-,-
Cc1ccc(NS(=O)(=O)c2c(C)[nH]c(C)c2C(=O)N2CCCCC2)cc1F,-,-,-,-
S=C(c1c[nH]c2ccc(Br)cc12)N1CCOCC1,99,-,-,-
CCN(c1ccc(C(=O)CN2C(=O)NC3(CCOc4ccccc43)C2=O)cc1)S(C)(=O)=O (stereo unspecified),.,.,-,.
CCN(CC)c1ccc2c(c1)CCCN2,96.5,-,-,-
CCCCOP(=O)(c1ccc(N(C)C)cc1)C(O)c1ccc(N(C)C)cc1 (stereo unspecified),92,-,-,-
Clc1ccc(-c2noc(CCCOc3ccccc3)n2)cc1,-,-,-,-
CCOC(=O)c1c(NC(=S)Nc2ccccc2)sc2c1CCN(CC)C2,87.1,-,-,-
CC(=O)c1c(NCc2ccccc2)nc(=O)n(-c2ccccc2)c1C,-,-,-,-
COc1ccc(NC(=S)N(C(C)C)C2CCN(C(C)C)CC2)cc1Cl,-,-,-,-
CC(=O)C(Sc1nccc(-c2cccs2)n1)C(C)=O,98,-,-,-
Cn1c(CNS(=O)(=O)c2ccc(Br)cc2)n[nH]c1=S,91,-,-,-
Cc1csc(N)n1,.,-,-,-
O=c1cc(-c2ccc(O)c(O)c2)oc2cc(O)c(C3OC(CO)C(O)C(O)C3O)c(O)c12 (stereo unspecified),98.7,-,-,-
COCc1cc(C)nc(NC2CC(C)(C)NC(C)(C)C2)c1C#N,-,-,-,-
O=S(=O)(NCc1ccccc1)NCc1ccccc1F,-,-,-,-
COc1ccccc1N1C(=NC(=O)COc2ccccc2)SC2CS(=O)(=O)CC21 (stereo unspecified),-,-,-,-
CC(=O)c1ccc(NC(=O)CSc2nnc(-c3ccco3)c(-c3ccco3)n2)cc1,99,-,-,-
SMILES,ALR inh,AI-2 QS modul,SUMO Mot1 rescue,HIF act
COC(=O)CSc1nc2c(c(-c3ccc(C)o3)c1C#N)CCCC2,-,-,-,-
COc1ccc(C(=O)N2CCCC(O)C2)cc1OC1CCN(C(C)C)CC1 (stereo unspecified),-,-,-,-
O=C(CSc1nc(=O)n(CCCN2CCOCC2)c2c1CCCC2)Nc1ccc(F)c(F)c1,-,-,-,-
CCN1CCN(C(=S)NC(=O)/C=C/c2cccs2)CC1,-,-,676,-
COc1cccc(N2CC(NS(=O)(=O)c3ccc4ccccc4c3)CC2=O)c1 (stereo unspecified),-,-,-,-
CCOc1cc(CNc2ccc3c(c2)OCCO3)cc(Br)c1OCC(N)=O,-,-,-,-
Cc1ccc(-c2cnc3n2CCCCC3)cc1,-,-,-,-
CN1CCN(C(=O)c2ccc3c(c2)N(Cc2ccccc2)CCS3)CC1,98,-,-,-
C1=C(c2ccccc2)CCN(c2nc3ccccc3n3cnnc23)C1,95,-,-,-
Cn1nc(C(C)(C)C)c([N+](=O)[O-])c1C(=O)NC1CCCCC1,-,-,-,-
CCCCNc1nc(N)nc(-c2cc(Cl)ccc2O)n1,-,-,-,13
COc1ccc(C(=O)Nc2ccc(N3CCCC3)cc2)cc1OC,99,-,-,-
Cc1cnc(NC(=O)COc2cccc3c2OC(C)(C)C3)s1,-,-,254.9,-
Nc1nc(SCc2ccc(Cl)cc2Cl)ns1,99,-,-,-
N#CCCN1CCN(Cc2ccccc2)CCC1=O,-,-,-,-
C=CCNC(=O)COc1coc(CN2CCN(C(=O)c3ccco3)CC2)cc1=O,-,-,-,-
O=S(=O)(c1ccccc1)N1N=C(c2ccc(O)cc2)CC1c1ccco1 (stereo unspecified),100,-,-,-
